Data: PubChem BioAssay (NCI)
This is part of a sample that, as a whole, favours compounds with a hit. Of some 83,000 tested, about 20% had one in any assay.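 In brief: 96-well plates, 48 h treatment, single concentration, percent growth endpoint.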 Unmarked numbers belong to inactive results. Active and inactive are the calls of the source. Rule for the calls: active = growth percent below 10; inactive = the rest.

Key:
Assay in all cases: NCI-60 one-dose screen, 48 h (100 = growth as untreated, 0 = no growth, -100 = all killed)
Details in all cases: 10 µM unless noted
SR leukemia = test system: SR leukemia
RPMI-8226 leukemia = test system: RPMI-8226 leukemia
OVCAR-8 ovarian = test system: OVCAR-8 ovarian
OVCAR-5 ovarian = test system: OVCAR-5 ovarian
OVCAR-4 ovarian = test system: OVCAR-4 ovarian
SK-OV-3 ovarian = test system: SK-OV-3 ovarian
IGROV1 ovarian = test system: IGROV1 ovarian
OVCAR-3 ovarian = test system: OVCAR-3 ovarian
HS 578T breast = test system: HS 578T breast
NCI/ADR-RES ovarian = test system: NCI/ADR-RES ovarian
T-47D breast = test system: T-47D breast
MDA-MB-435 melanoma = test system: MDA-MB-435 melanoma
SW-620 colon = test system: SW-620 colon
MCF7 breast = test system: MCF7 breast
HCT-116 colon = test system: HCT-116 colon
HCC-2998 colon = test system: HCC-2998 colon
KM12 colon = test system: KM12 colon
BT-549 breast = test system: BT-549 breast

| SMILES | growth (SR leukemia) | growth (RPMI-8226 leukemia) | growth (OVCAR-8 ovarian) | growth (OVCAR-5 ovarian) | growth (OVCAR-4 ovarian) | growth (SK-OV-3 ovarian) | growth (IGROV1 ovarian) | growth (OVCAR-3 ovarian) | growth (HS 578T breast) | growth (NCI/ADR-RES ovarian) | growth (T-47D breast) | growth (MDA-MB-435 melanoma) | growth (SW-620 colon) | growth (MCF7 breast) | growth (HCT-116 colon) | growth (HCC-2998 colon) | growth (KM12 colon) | growth (BT-549 breast) |
| --- | --- | --- | --- | --- | --- | --- | --- | --- | --- | --- | --- | --- | --- | --- | --- | --- | --- | --- |
| COc1ccc(C(C)=O)cc1S(N)(=O)=O | 104% | 98.9% | 96.6% | 102% | 101% | 115% | 108% | 108% | 91.6% | 98.1% | 105% | 99.3% | 103% | 96.4% | 89% | 98.3% | 103% | – |
| CC(C)CCSc1nc(Nc2ccccc2)c(C#N)c(-c2ccccc2)n1 | 27.2% | 73.9% | 42.7% | 64.9% | -7.19% (active) | 69.1% | 17.3% | 57.6% | 14.3% | 52.4% | 58.3% | 94% | 56.9% | 45.6% | 27.5% | 46.3% | 89.9% | – |
| CC/C(Cc1ccccc1)=C(\c1ccc(OCCN2CCCCCC2)cc1)c1ccc(OC(=O)NCc2ccccc2)cc1 | -21.1% (active) | 30.8% | 58.9% | 80.9% | 57% | 88.6% | 63.5% | 89.8% | 78.6% | 74% | 40.9% | 79.6% | 64.5% | 13.7% | 2.8% (active) | 65.2% | 67.9% | – |
| CC1O[C@@H]2C[C@@](O)([C@H]1O)n1c3ccccc3c3c4c(c5c6ccccc6n2c5c31)C(=O)NC4=O (stereo partly drawn) | 32% | 55.3% | 63.3% | 72.8% | 66.8% | 48.4% | 67.6% | 55.4% | 82.6% | 80.7% | 8.92% (active) | 43.1% | 35.4% | 22.3% | 15.6% | 73.4% | 22.8% | – |
| CC(C)=CC(=O)N[C@@H]1CC2CCC3C(CC[C@@]4(C)C3CC[C@@H]4C(C)N(C)C)[C@@]2(C)C[C@@H]1O (stereo partly drawn) | -39.8% (active) | -2.36% (active) | 81.8% | 81.4% | 11.5% | 81.3% | 61.9% | 46.5% | 59.7% | 52.5% | 22.3% | 12.6% | 28.2% | 33.9% | 27.1% | 52% | 38.2% | – |
| CS(=O)(=O)Nc1cncc(-c2ccc3ncnc(Nc4ccc(F)c(Cl)c4)c3c2)c1 | 23.3% | 15.7% | 47.1% | 33.3% | 63.4% | -0.027% (active) | -17.2% (active) | 22.1% | 3.01% (active) | 84% | -9.57% (active) | – | 43.1% | 13.1% | 19.6% | 66% | 59.4% | 32.4% |
| O=C1Nc2ccccc2C2c3cccn3-c3ccccc3N12 (stereo not drawn) | 49.5% | 82.6% | 86.9% | 96.6% | 84.2% | 84.6% | 74.1% | 74.1% | 78.3% | 42.7% | 76% | – | 49.6% | 60.1% | 78.2% | – | 62.3% | 82.7% |
| CCn1cc(C(=O)NN=C2CCCCCC2)c(=O)c2ccc(C)nc21 | 85.8% | 88.1% | 92.5% | 92.6% | 79.6% | 98.2% | 81.5% | 86.2% | 80.1% | 89.4% | 77.2% | – | 91.2% | 77.2% | 77.7% | 99.1% | 87.6% | 83% |
| CCN(CC)c1ccc(/C=C\c2cc(C)c3cc(C)ccc3n2)cc1 | 34.2% | 17.3% | 34.8% | 70.9% | 50.4% | 40.1% | 22% | 33.4% | 42.5% | -4.28% (active) | -22.3% (active) | – | 23.1% | 19.9% | 6.6% (active) | – | 27.1% | -11.5% (active) |
| Cc1cc2nc(-c3c(-c4ccc(F)cc4)nc4sccn34)[nH]c2cc1C | 83.2% | 87.9% | 96% | 111% | 94.7% | 94.9% | 95.9% | 102% | 103% | 91.6% | 85.7% | 103% | 108% | 91.6% | 103% | 106% | 96.7% | – |
| CC(O)c1ncc(/C=C2\SC(=S)N(Cc3ccccc3)C2=O)s1 (stereo not drawn) | 82.4% | 52.3% | 102% | 98.6% | 85.1% | 96.6% | 100% | 97.2% | 109% | 99.5% | 42.4% | – | 90.3% | 80.3% | 96% | 120% | 81% | 92.9% |
| COc1cc(Nc2c3ccc(Cl)cc3nc3ccc(OC)cc23)c2ncccc2c1 | 19.8% | 55.5% | 46.1% | 70.2% | 20.3% | 52.5% | 32.2% | 33.9% | 65.1% | 53.9% | 48.6% | – | 45.7% | 40.3% | 26% | 44.8% | 39.3% | 56.2% |
| C=C1C(=O)O[C@H]2[C@H]1CC/C(CNC(=O)c1cc3ccccc3[nH]1)=C\CC[C@@]1(C)O[C@@H]21 | -37.4% (active) | -29% (active) | -26.2% (active) | -46% (active) | -7.16% (active) | 68% | -26.3% (active) | -93.8% (active) | 42.7% | 22.4% | -42.2% (active) | – | -57.4% (active) | -56.7% (active) | – | -75.5% (active) | -38.4% (active) | -79.8% (active) |
| Cc1ccc(C)n1/C=C/n1c(C)ccc1C | 122% | 78.6% | 99.3% | 101% | 98.4% | 100% | 16.2% | 146% | 113% | 92.4% | 90.5% | 91.9% | 110% | 106% | 104% | 95% | 109% | – |
| O=C(O)c1cn(C2CC2)c2cc(N3CCN(C(=O)N/N=C/c4ccccc4)CC3)c(F)cc2c1=O | 54.4% | 104% | 96.3% | 110% | 102% | 95.8% | 102% | 102% | 105% | 97.4% | 91.4% | 106% | 110% | 97.3% | 108% | 99.9% | 94.8% | – |
| Cc1ccc(-c2nc(C#N)c(S(=O)(=O)NCCO)o2)cc1 | -7.78% (active) | 1.81% (active) | 64.7% | 94.5% | 86.9% | 95.7% | 65.1% | 41.3% | 107% | 81% | 43.1% | 68.5% | 33.8% | 37.9% | 51.6% | 98.1% | 88% | – |
| Cc1nc2sc(C(=O)Nc3ccc(Cl)cc3)c(N)c2cc1C(O)c1ccccc1 (stereo not drawn) | 11% | 15.5% | 49.7% | 59.6% | 64.9% | 51.3% | 53.9% | 5.14% (active) | 26.8% | 25.8% | 40.8% | -12.6% (active) | 25.1% | 21.1% | 25.9% | 62.5% | 21.7% | – |
| C#CC#CC#CC#CC#CC#CC#CC#CC[C@H]1OC[C@H](COC(=O)O[C@@H](C(=O)O[C@H]2C[C@@]3(O)[C@@H](OC(=O)c4ccccc4)[C@@H]4[C@]5(OC(C)=O)CO[C@@H]5C[C@H](O)[C@@]4(C)C(=O)[C@H](OC(C)=O)C(=C2C)C3(C)C)[C@@H](NC(=O)c2ccccc2)c2ccccc2)O1 | 25.8% | 16% | 52.7% | 38.4% | 60.7% | 66.2% | 48.1% | 15.7% | 43.7% | 106% | 40.6% | -57.8% (active) | 38% | 24.4% | 15.5% | 38.2% | 18% | – |
